mHTT-CaM PPI inh – inhibitors of human mutant huntingtin-calmodulin interaction; inhibition, % at 15 µM; P42858; hit rate 3.6% among 190,000; AlphaScreen His-mHTT/GST-CaM binding, luminescence; AID 1671202;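 also: 0% = both proteins with DMSO and 100% = one protein alone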
Target sequence (P42858 whole entry, looked up, stated change not applied): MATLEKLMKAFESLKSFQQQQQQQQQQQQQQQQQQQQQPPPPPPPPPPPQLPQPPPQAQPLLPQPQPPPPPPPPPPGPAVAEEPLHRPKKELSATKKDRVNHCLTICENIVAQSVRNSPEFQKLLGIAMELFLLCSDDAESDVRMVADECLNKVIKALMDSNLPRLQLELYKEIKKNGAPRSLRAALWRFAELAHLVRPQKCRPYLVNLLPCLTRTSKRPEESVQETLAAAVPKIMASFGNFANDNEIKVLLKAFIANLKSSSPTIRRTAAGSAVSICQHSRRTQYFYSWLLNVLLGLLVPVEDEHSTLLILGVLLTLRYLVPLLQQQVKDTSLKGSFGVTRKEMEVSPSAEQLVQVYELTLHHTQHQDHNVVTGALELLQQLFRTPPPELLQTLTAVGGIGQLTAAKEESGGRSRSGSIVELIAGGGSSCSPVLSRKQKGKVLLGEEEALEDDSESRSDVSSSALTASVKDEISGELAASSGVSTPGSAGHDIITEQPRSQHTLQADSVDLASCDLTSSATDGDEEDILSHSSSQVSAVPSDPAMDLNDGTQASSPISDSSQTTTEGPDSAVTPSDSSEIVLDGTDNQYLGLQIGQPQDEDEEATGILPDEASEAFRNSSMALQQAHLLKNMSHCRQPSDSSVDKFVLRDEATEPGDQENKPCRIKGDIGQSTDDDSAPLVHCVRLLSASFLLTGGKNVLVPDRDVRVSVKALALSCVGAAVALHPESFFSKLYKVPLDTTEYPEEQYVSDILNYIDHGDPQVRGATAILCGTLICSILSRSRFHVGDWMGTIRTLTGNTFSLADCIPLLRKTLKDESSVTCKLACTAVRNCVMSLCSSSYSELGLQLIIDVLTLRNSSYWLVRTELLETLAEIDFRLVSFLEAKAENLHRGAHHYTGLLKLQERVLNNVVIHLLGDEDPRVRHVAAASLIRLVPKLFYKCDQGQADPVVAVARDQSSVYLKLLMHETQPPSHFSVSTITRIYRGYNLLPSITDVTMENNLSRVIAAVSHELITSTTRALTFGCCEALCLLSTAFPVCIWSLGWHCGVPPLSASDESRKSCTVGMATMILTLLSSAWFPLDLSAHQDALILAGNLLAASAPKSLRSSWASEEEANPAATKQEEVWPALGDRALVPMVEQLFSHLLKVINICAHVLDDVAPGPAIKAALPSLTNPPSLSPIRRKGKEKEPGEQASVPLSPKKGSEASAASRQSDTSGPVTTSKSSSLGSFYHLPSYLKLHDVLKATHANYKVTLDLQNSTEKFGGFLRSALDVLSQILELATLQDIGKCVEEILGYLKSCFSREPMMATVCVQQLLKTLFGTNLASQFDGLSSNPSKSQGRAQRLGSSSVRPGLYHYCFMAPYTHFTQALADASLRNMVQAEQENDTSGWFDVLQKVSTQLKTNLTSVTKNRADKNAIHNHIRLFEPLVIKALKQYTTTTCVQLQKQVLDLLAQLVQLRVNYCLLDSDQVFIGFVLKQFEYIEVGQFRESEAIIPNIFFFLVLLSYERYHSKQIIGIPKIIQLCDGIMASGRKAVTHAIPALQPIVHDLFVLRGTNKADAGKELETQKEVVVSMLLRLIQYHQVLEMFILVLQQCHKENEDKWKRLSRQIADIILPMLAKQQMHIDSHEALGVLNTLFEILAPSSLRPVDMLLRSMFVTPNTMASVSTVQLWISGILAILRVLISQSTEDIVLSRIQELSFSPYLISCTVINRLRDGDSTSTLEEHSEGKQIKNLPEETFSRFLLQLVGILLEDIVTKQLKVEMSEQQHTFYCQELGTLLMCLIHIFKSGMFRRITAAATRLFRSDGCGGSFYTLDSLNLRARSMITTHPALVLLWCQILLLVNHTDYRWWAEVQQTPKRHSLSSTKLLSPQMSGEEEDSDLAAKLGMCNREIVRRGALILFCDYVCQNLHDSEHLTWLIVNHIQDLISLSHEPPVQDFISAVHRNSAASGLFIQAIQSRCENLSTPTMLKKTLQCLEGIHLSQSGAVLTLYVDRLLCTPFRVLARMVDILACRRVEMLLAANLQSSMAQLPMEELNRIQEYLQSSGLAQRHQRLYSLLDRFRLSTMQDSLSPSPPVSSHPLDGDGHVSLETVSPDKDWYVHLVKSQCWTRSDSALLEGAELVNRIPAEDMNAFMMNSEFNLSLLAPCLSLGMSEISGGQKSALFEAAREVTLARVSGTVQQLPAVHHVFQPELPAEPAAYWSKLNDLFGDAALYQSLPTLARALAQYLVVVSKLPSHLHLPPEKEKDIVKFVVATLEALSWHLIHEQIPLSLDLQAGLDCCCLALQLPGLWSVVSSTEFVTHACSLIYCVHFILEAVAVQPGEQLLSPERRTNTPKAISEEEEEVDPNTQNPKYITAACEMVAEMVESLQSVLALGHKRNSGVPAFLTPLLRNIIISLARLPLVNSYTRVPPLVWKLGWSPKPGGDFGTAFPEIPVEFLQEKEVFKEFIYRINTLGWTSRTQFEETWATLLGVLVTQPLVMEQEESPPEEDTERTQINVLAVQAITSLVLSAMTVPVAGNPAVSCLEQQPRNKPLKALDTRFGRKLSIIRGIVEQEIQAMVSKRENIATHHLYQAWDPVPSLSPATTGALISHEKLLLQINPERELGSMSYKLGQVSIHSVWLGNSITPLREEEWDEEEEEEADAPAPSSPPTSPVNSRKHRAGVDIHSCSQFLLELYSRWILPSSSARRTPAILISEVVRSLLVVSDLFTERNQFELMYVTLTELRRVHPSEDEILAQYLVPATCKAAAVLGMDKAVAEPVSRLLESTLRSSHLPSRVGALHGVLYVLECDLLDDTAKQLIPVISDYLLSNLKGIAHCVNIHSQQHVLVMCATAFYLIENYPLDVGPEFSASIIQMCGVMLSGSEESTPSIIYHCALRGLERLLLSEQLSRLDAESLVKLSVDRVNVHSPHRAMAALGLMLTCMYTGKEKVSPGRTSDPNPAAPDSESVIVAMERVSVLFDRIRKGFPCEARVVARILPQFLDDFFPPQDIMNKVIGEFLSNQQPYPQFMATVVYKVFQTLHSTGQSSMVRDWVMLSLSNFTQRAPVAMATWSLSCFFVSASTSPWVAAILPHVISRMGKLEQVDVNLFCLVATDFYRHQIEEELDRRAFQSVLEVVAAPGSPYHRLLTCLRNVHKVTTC
Pf apPOL inh – Pf-apPOL DNA polymerase inhibition; hit rate 0.25% among 210,000; Recombinant Pf-apPOL, molecular beacon fluorescence, 1.5 h; inhibition, % at 10 µM; AID 1794808
* hit, by the source's call; i = inactive; nt = no result given; ! = not confirmed by another sample. A selection: hits, their analogues and other compounds. The true share with any hit is near 3.6%. Rule as the data show it: active = inhibition above about 50%; inactive = the rest.

SMILES	mHTT-CaM PPI inh	Pf apPOL inh
NCCc1ccc(S(=O)(=O)N2CCOCC2)cc1	0	1
O=C(O)C(O)c1ccc(Cl)cc1 (configuration not stated)	-5	-4
CCN1CCN(Cc2ccc(Br)s2)CC1	-2	-3
O=C(C1CCC(=O)N1Cc1ccc(F)cc1)N1CCC2(CC1)OCCO2 (configuration not stated)	-4	-16
Cc1cccc(N2CCN(Cc3ccc(N(C)C)cc3)CC2)c1C	67*	-14
CCNCCNc1ccc([N+](=O)[O-])c2cccnc12	6	-4
Fc1ccc(CN2CCN(c3ccccc3F)CC2)c(F)c1	-10	0
CNC(=O)ON=C(N)c1nn(C(=O)NC)cc1Br	nt	-10
CN(C)c1ccc([N+](=O)[O-])c2cccnc12	14	nt
O=C(CCN1CCOCC1)Nc1ccc(Br)cc1C(=O)c1ccccc1	81*	-2
COc1ccc(OC)c(NP(=O)(Oc2ccccc2)Oc2ccccc2)c1	74*	0
O=C(COc1cccc(Cl)c1)N1CCCN(C2CCN(Cc3ccccc3)C2=O)CC1 (configuration not stated)	75*	0
O=C1C=CC(=O)C=C1	nt	6
NCC1(c2ccc3c(c2)OCCO3)CCOCC1	-8	106*
CCOc1ccc(/C=C/[N+](=O)[O-])cc1	19	-1
CCOC(=O)[C@]12Cc3cc(C)ccc3[C@H]1N(CCC(=O)OC)C(=O)c1cc(OC)ccc12	13	0
COc1cc(/C=C/[N+](=O)[O-])c(OC)cc1C	25	-4
COc1ccc2c(c1)C1(CCN(C(=O)NCc3ccc(F)cc3)C1)C(=O)N2C (configuration not stated)	-8	19
COc1ccc(/C=C/[N+](=O)[O-])cc1Br	67*	-2
NCCc1c[nH]c2ccc(OCc3ccccc3)cc12	80*!	3
COc1ccc(Cl)cc1NC(=O)C1c2ccccc2C(=O)N2CCCCC12 (configuration not stated)	2	-5
COc1ccc(OC)c(C(c2c(O)c3ccccc3oc2=O)c2c(O)c3ccccc3oc2=O)c1	55*	-21
Cc1cc(C)n(C(=O)CN2C(=O)CN=C(c3ccccc3)c3cc(Br)ccc32)n1	64*	-11
CCC12CN3CCN(CC(C3)C1NC(C)=O)C2 (configuration not stated)	0	3
O=Cc1nc2ccccc2n1Cc1ccccc1	35	-5
SMILES	mHTT-CaM PPI inh	Pf apPOL inh
CCN1CCN(Cc2c(Cl)cccc2Cl)CC1	-7	0
COCCN1CCC(N2CCCN(C(=O)COc3cccc(C)c3)CC2)C1=O (configuration not stated)	22	1
c1ccc2c(c1)Nc1ccccc1S2	45	nt
COc1ccccc1CCNCc1cc(OC)c2c(c1)OCO2	89*	-7
CCN(CC)c1ccc(CC2C(=O)N(C)C(=O)N(C)C2=O)cc1	57*	-1
CC(C)C/C(=N\O)c1cn(C)c2ccccc12	i	nt
CCn1cc(C(=O)NCc2cccc(Br)c2)c2cccnc21	58*	-19
O=C(CN1CCOCC1)Nc1ccc(Br)cc1C(=O)c1ccccc1	3	-4
O=C(CN1CCOCC1)Nc1ccc(Cl)cc1C(=O)c1ccccc1	-3	74*
COc1cc(CNCCc2c[nH]c3ccccc23)c([N+](=O)[O-])cc1OC	14	-1
CC(=Cc1ccc2c(c1)OCO2)[N+](=O)[O-]	nt	-2
O=C(O)C1Cc2[nH]cnc2C(c2cccnc2)N1 (configuration not stated)	nt	-12
O=C(c1ccc2c(c1)ncn2-c1ccc(OCc2ccccc2)cc1)N1CCC2(CC1)OCCO2	52*	-6

From PubChem BioAssay
